# Screens deposited in PubChem by The Scripps Research Institute Molecular Screening Center.
# This is one part of a sample in which hits are shown more often than they occur.
# TbREL1 inh = TbREL1 inhibition, primary screen | P86926 | TbREL1 RNA ligation, FRET fluorescence | inhibition, % at 9.66 µM | 89,000 tested, 0.49% active | AID 1117264;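 active = inhibition above the mean inhibition across all screened compounds plus 3 SD, cut at about 11% in these data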;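 also: 0% = plate median of test wells and 100% = NSC42067 control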
# Target sequence (P86926 whole entry, looked up): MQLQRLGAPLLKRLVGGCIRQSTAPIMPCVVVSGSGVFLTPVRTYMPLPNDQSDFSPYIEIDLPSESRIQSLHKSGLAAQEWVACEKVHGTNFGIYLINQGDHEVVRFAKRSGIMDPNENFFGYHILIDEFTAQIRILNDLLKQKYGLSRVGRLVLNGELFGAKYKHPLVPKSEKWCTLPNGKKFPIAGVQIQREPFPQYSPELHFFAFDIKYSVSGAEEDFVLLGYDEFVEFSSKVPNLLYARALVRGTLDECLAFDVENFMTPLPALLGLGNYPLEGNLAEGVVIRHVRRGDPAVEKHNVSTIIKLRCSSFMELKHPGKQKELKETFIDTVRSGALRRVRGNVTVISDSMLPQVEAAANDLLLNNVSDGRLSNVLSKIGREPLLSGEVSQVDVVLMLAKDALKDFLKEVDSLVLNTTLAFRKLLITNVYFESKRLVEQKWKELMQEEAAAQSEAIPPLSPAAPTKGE
# TbREL1 conf = TbREL1 inhibition, confirmation; AID 1117282; shares compounds with TbREL1 inh; inhibition, % at 9.66 µM; 390 tested, 37% active; TbREL1 RNA ligation, FRET fluorescence;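 active = mean inhibition across replicates above a set limit taken from the earlier primary screen, cut at about 11% in these data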;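 also: 0% = REL1 with substrate and DMSO and 100% = REL1 plus control inhibitor NSC42067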
# An asterisk follows results filed as active.
SMILES,TbREL1 inh,others
CC(C)CNC(=O)OCc1cn(Cc2cccc(Cl)c2)nn1,3,
CCOc1ccc2nc(NC(=O)c3cnccn3)sc2c1,2,
CCCCN(C)C(=O)CSc1nnc(-c2cc(OC)c(OC)c(OC)c2)o1,-3,
O=C(OCc1cn(Cc2ccc(F)cc2)nn1)N1CCCC1,6,
COC(=O)[C@]12C[C@H](CC(=O)NCCCCc3ccccc3)C(=O)N(Cc3ccccc3)C1=C[C@H](COCc1ccccc1)O[C@@H]2C,9,
COc1ccc(C2C(C(=O)Nc3ccc(Cl)cc3)CCC(=O)N2c2ccc(OC)cc2)cc1 (centres undefined),5,
COC(=O)[C@]12C[C@H](CC(=O)NCc3ccc(C)o3)C(=O)N(Cc3ccc(Cl)cc3Cl)C1=C[C@H](COCc1ccccc1)O[C@@H]2C,-1,
Cc1ccc(N2C(=O)c3ccc(C(=O)O)cc3C2=O)cc1C,0,
CCOC(=O)[C@@]12CCC3=C1N(CCC3)C(=O)[C@H](CC(=O)NCCCN1CCCC1=O)C2,-2,
Cc1cc(C)c(OCCCNCc2ccccc2)c(Br)c1,15*,TbREL1 conf=15*
O=C(c1ccc2c3c(cccc13)CC2)C1CCCN(Cc2ccncc2)C1 (centres undefined),6,
Oc1ccc2ccccc2c1C=NN1CCN(Cc2ccc(Cl)cc2)CC1,-3,
Cc1nnc(N=c2ssnc2Cl)o1,13*,TbREL1 conf=20*
Cc1cccc(CCNC(=O)Cn2ncc3c2-c2cc(C)ccc2OC3)c1,1,
COc1ccc(C[C@H]2CN3C(=NC[C@@H]3Cc3ccccc3)N2CCNC(=O)CCC2CCCCC2)cc1,21*,TbREL1 conf=18*
COC(=O)CCc1c[nH]c2ccc([N+](=O)[O-])cc12,4,
C[C@@H]1O[C@@H](Oc2c(-c3cc(O)c(O)c(O)c3)oc3cc(O)cc(O)c3c2=O)[C@H](O)[C@H](O)[C@H]1O,54*,TbREL1 conf=36*
CCOC(=O)c1c(C)n(C)c2cc([N+](=O)[O-])c(O)c([N+](=O)[O-])c12,11*,TbREL1 conf=3
CCOC(=O)c1oc2cccc(O)c2c1C,1,
O=C(NC(CC1=CCCCC1)c1ccc2ccccc2c1)C(F)(F)F (centres undefined),-1,
Cc1ccc(S(=O)(=O)N2CCN(CC(=O)NC(C)c3ccccc3)CC2)cc1 (centres undefined),2,
COc1ccc(C(CCNCc2ccc(OC(C)C)cc2)c2ccccc2OC)cc1 (centres undefined),15*,TbREL1 conf=19*
CN1CCCN(S(=O)(=O)c2ccc3c(c2)n(C)c(=O)c(=O)n3C)CC1,-1,
O=C(CCCCCN1C(=O)C2C3C=CC(C3)C2C1=O)Nc1ccc2ncccc2c1 (centres undefined),4,
COc1cc(C(=O)NNC(=O)c2ccc(NC(C)=O)cc2)cc(OC)c1OC,1,
SMILES,TbREL1 inh,others
O=C1CC(N2CCN(S(=O)(=O)c3ccccc3)CC2)C(=O)N1c1ccccc1 (centres undefined),2,
CCCC1CCC2(CCCN2CCOC(=O)Nc2ccc(OC)cc2)CC1 (centres undefined),10,
c1ccc(-c2cc(-c3nnc4sc(Cc5cccs5)nn34)[nH]n2)cc1,1,
CN(C)CCCNc1ncnc2oc(-c3ccccc3)c(-c3ccccc3)c12,12*,TbREL1 conf=6
NS(=O)(=O)c1cccc(NC(=O)CCc2ccc(S(=O)(=O)N3CCOCC3)cc2)c1,4,
CSc1ccc(-c2cnc(N3CCC(C(N)=O)CC3)s2)cc1,3,
O=C(CSc1nnc(COc2ccc(Cl)cc2)n1Cc1ccco1)Nc1ccc(OCc2ccccc2)cc1,5,
Cc1ccc(NC(=O)[C@@H](Cc2ccccc2)NC(=O)[C@H]2O[C@@H](n3ccc(=O)[nH]c3=O)[C@H](O)[C@@H]2O)cc1C,-3,
CCN(C(=O)COC(=O)c1cc([N+](=O)[O-])ccc1N1CCCCC1)C1CCS(=O)(=O)C1 (centres undefined),11*,TbREL1 conf=2
O=[N+]([O-])c1cc(-c2csc(NCCc3nc4cc(C(F)(F)F)ccc4n3CCCO)n2)ccc1Cl,19*,TbREL1 conf=5
CN(CCc1ccccc1)C(=O)c1cc2ccccn2n1,-1,
CC(C)(N[C@@H](Cc1c[nH]c2ccccc12)C(=O)NCCCc1ccccc1)C(=O)NCc1ccccc1,-7,
CCOc1ccc(N(CC(=O)Nc2c(C)n(C)n(-c3ccccc3)c2=O)S(=O)(=O)c2cc(OC)ccc2OC)cc1,1,
CCC(CC)NC(=O)O[C@H]1CC[C@@]23CCCN2C(=O)CCC[C@H]3C1,9,
Cc1ccc(-c2cc(-c3nnc(SCC(=O)N4c5ccccc5Sc5ccc(Cl)cc54)n3N)[nH]n2)cc1,2,
COc1cccc(N(C)C(=O)[C@@H](C2CC2)[C@@H](O)c2ccc(Cl)cc2)c1,-1,
O=C(COc1ccccc1)Nc1c(Cl)ccc2nsnc12,-2,
